Compounds without any hit were thinned out: in the full panel of roughly 83,000, 20% have a hit.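 Treatment: one concentration, 48 hours, 96-well format. Scoring: percent growth, with anything below 10 considered active.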 A number with no mark means an inactive call. The source made the active and inactive calls.

We go through 13 molecules from PubChem BioAssay (NCI).

Common to all, as to assay: NCI-60 one-dose screen, 48 h (100 = growth as untreated, 0 = no growth, -100 = all killed)
What all share (settings): 10 µM unless noted

Assay [1] relates to NCI-H23 lung.
Assay [2] relates to NCI-H226 lung.
Assay [3] deals with NCI-H322M lung.
Assay [4] concerns HOP-62 NSCLC.
Assay [5] relates to NCI-H460 lung.
Assay [6] has as its system HOP-92 NSCLC.
Assay [7] has as its system NCI-H522 lung.
Assay [8] relates to A549/ATCC NSCLC.
The subject of assay [9] is 786-0 renal.
The test system of assay [10] is COLO 205 colon.

Turning to `C=C(CN1CCN(c2cccc(C(F)(F)F)n2)CC1)c1ccc(C(=O)Nc2ccccc2N)cc1`, the growth was 35.5% in [1]; 84.2% in assay [2]; 45.8% in assay [3]; 20.6% in [4]; 7.02% (active) in assay [5]; -12.1% (active) in assay [6]. Moreover, the growth in assay [7] was -45.3% (active); in assay [8], 27.3%; in [9], 7.8% (active); in [10] it was 1.41% (active).
As for `CCN(CC)c1ccc(CNc2cc(C)nc3ccc(OC)cc23)cc1`, the growth was 21.2% in assay [1]; 75.8% in assay [2]; -5.55% (active) in assay [3]; 102% in assay [4]; -39.4% (active) in [5]; 20.7% in assay [6]. In addition, the growth in assay [7] is 24.6%; in assay [8] it was 70.2%; in assay [9], 73.7%; in assay [10] it was -75.2% (active).
As for `C=C(C[n+]1ccccc1)[C@@H]1CC[C@]2(C(=O)OC)CC[C@]3(C)[C@H](CC[C@@H]4[C@@]5(C)CC[C@H](O)C(C)(C)[C@@H]5CC[C@]43C)[C@@H]12`, the growth in assay [1] is 97.4%; in [2], 89.5%; in [3] it was 101%; in assay [4], 93.5%; in assay [5], 105%; in [6], 82.9%. The growth was 78% in assay [7], 105% in assay [8], 102% in assay [9] and 102% in assay [10].
As for `O=C(Cn1cc(CN2C(=O)c3ccccc3S2(=O)=O)nn1)Nc1ccc([N+](=O)[O-])cc1Cl`, the growth is 90% in assay [1]; 91.8% in assay [2]; 94.5% in assay [3]; 101% in assay [4]; 102% in [5]; 107% in assay [6]. Besides, the growth was 101% in assay [7], 106% in [8], 105% in [9] and 103% in assay [10].
For the molecule `CN1Cc2c(cc(CN3CCCCC3)n2C)C(c2ccc(Br)cc2)C1` (stereo not given), the growth in assay [1] was 84.6%; in assay [2], 90.7%; in assay [3], 91.5%; in assay [4] it was 91.1%; in assay [5] it was 96.9%; in assay [6], 53.9%. Besides, the growth was 90.5% in assay [7], 93.8% in assay [8], 66.5% in [9] and 83.1% in [10].
`CCOC(=O)C(C#N)C1CCCCC1` (stereo not given): the growth in assay [1] is 93.6%; in [2], 83.4%; in assay [3], 92.1%; in assay [4], 90.4%; in assay [5] it was 123%; in assay [6] it was 80.7%. Besides, the growth in [7] was 96.9%; in [8] it was 105%; in assay [9] it was 105%; in [10], 127%.
For `COc1ccc(C(=O)/C=C/c2cc3ccccc3[nH]c2=O)cc1`, the growth in assay [1] is 11.9%; in assay [2], 64.5%; in assay [3], 61.5%; in assay [4] it was 29.7%; in [5] it was 3.4% (active); in [6], 34.6%. Also, the growth in [7] is -31% (active); in assay [8] it was 42.3%; in assay [9], 33.5%; in assay [10] it was 66.9%.
For `CCC(=O)OCc1cccc(OC)c1`, the growth in assay [1] is 107%; in assay [2], 97.9%; in assay [3], 108%; in assay [4], 87.9%; in assay [5] it was 95.8%; in assay [6], 76.4%. The growth is 94.5% in [7], 113% in assay [8], 102% in assay [9] and 111% in assay [10].
Take `CCc1ccc(C(c2ccc(CC)cc2)C(Cl)(Cl)CCl)cc1`: the growth is 92.8% in assay [1]; 101% in assay [2]; 110% in [3]; 99.1% in [4]; 98.8% in assay [5]; 55.2% in [6]. The growth is 83% in assay [7], 149% in assay [8], 84% in assay [9] and 100% in [10].
Regarding `COc1ccc2nc3cc(Cl)ccc3c(N3CCN(c4nccc(NCc5ccccc5)n4)CC3)c2c1`, the growth in [1] is 73.2%; in assay [2], 96.4%; in assay [3], 89.4%; in assay [4] it was 35.9%; in assay [5] it was 89.9%; in assay [6] it was 69.1%. Also, the growth in assay [7] was -0.14% (active); in assay [8] it was 78.3%; in [9], 79%; in [10], 82.1%.
Take `COc1cnc2c(c1)C(=O)c1c-2n(CCCBr)c(=O)c2cc([N+](=O)[O-])ccc12`: the growth in assay [1] was -5.87% (active); in assay [2] it was -1.66% (active); in [3], 15.5%; in assay [4] it was 3.86% (active); in [5], 2.4% (active); in assay [6], 26.5%. Besides, the growth in [7] was -18.4% (active); in assay [8] it was 2.68% (active); in [9] it was 5.26% (active); in assay [10], -26.2% (active).
With `Cc1ccc2c(c1)O/C(=C\c1cccc(OCC(=O)c3ccccc3)c1)C2=O`, the growth is 97.4% in assay [1]; 93.6% in assay [2]; 116% in assay [3]; 90.3% in assay [4]; 107% in assay [5]; 75.2% in assay [6]. The growth was 70.3% in assay [7], 81.6% in [8], 91.1% in [9] and 101% in assay [10].
For the molecule `COc1ccc(C(=O)COc2ccc(/C=C3\Oc4ccc(Cl)cc4C3=O)cc2)cc1`, the growth in [1] was 67.6%; in assay [2], 92%; in assay [3], 96.6%; in assay [4], 100%; in assay [5], 111%; in assay [6] it was 48.9%. Besides, the growth in assay [7] is 80.5%; in assay [8], 95.1%; in assay [9], 106%; in [10], 96%.
